In the assay the target is Histone deacetylase 11 (Homo sapiens) (UniProt Q96DB2). The assay is described as follows: inhibitors of recombinant human HDAC11 – biochemical, selectivity assay for E-cadherin restoration project, profiling panel (AID 651911).

SMILES strings stand for the structures. Active and inactive are the calls of the source. The rule behind the calls is not given here.

Sequence of Histone deacetylase 11 (Homo sapiens) (Q96DB2 whole entry, looked up): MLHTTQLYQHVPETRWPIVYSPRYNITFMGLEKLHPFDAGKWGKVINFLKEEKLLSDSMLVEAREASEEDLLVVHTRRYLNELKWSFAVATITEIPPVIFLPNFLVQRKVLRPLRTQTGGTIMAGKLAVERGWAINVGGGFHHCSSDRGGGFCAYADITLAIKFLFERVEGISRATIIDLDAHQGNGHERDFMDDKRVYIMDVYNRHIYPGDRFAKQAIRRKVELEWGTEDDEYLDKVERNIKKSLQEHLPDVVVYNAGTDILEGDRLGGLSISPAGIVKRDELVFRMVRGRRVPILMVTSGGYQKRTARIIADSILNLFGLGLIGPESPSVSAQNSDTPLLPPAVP

As for `O=C(NCCCNC(=O)c1ccc[nH]c1=O)c1cc(-c2ccccc2)on1`, the outcome was inactive.

The values above are taken from PubChem BioAssay AID651911 (Vanderbilt Specialized Chemistry Center, 2012).
